Hits are enriched below; roughly 3.5% of the tested compounds scored in any of these assays.
GPR151 ag – human GPR151 activation; AID 1508602; activation, % at 11.2 µM; PathHunter beta-arrestin GPR151 cells, luminescence; 1% of 650,000 active; in the data active = activation above about 4.9%;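 note: 0% = median of compound wells and 100% = cells with positive control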
MITF primary – inhibitors of human MITF | inhibition, % at 2.6 µM | 0.91% of 650,000 active | AlphaScreen MITF homodimerization, bead proximity signal; in the data active = inhibition above about 50%;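 note: 0% = vehicle wells with protein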
TEAD-YAP block – TEAD-YAP interaction inhibition | inhibition, % at 9.12 µM | AID 1259422 | 1.4% of 640,000 active | HEK-TIYL cells, TEAD-Gal4/YAP UAS-luciferase luminescence; in the data active = inhibition above about 32%;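 note: 0% = median of test compound wells and 100% = reference inhibitor wells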
FBW7 activator – human FBW7 E3 ligase activation, primary screen; Q969H0; 0.13% of 650,000 active; normalized activity (activation), % at 26.1 µM; AlphaScreen FBW7–phospho-cyclin E peptide binding, activator screen; in the data active = normalized activity above about 1.9%;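 note: purified mutant Fbw7 with reduced substrate affinity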
GPR151 conf act – confirmation of human GPR151 activators; shares compounds with GPR151 ag; GPR151 PathHunter beta-arrestin cells, luminescence, 90 min; % of EA-reagent control over plate median; activation, % at 11.2 µM; 6,700 tested, under 10 active; AID 1508609;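 active = mean percent activation across replicates above the confirmation screen cutoff of 4.91%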
GPR119 ag – counter-screen for GPR151 activators: effect on human GPR119; shares compounds with GPR151 ag; GPR119 PathHunter beta-arrestin cells, luminescence, 90 min; 0 = compound-well median, 100 = enzyme-acceptor control; activation, % at 11.2 µM; 0.3% of 6,700 active; AID 1508611;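 active = mean percent activation in the counterscreen above 29.09%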;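 note: counterscreen on off-target GPR119 to flag nonselective hits from the GPR151 activator screen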
Target sequence (Q8TDV5 whole entry, looked up): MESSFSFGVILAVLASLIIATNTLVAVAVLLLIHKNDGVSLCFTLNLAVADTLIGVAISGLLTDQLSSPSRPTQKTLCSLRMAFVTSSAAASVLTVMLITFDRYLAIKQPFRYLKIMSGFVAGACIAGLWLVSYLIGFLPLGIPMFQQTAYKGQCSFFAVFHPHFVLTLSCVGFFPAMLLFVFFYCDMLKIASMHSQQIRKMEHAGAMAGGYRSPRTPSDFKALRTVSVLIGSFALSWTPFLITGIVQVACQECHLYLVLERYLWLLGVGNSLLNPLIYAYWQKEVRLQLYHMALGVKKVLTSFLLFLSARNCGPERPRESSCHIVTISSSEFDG
Active calls of the source: *; . = not tested or not shown.

SMILES | GPR151 ag | MITF primary | TEAD-YAP block | FBW7 activator | GPR151 conf act | GPR119 ag
CCn1c(=O)c2c(nc3n(-c4ccccc4OC)c(C)cn23)n(C)c1=O | -3 | 31 | 14 | 0 | . | .
COCc1ccc(CN2CCCC(CNS(=O)(=O)c3ccc(OC)cc3)C2)o1 (centres undefined) | 4.9* | 19 | 10 | 0 | 0 | -5
COc1ccccc1C(=O)OCC(=O)Nc1ccc(C#N)cc1 | 6.1* | 17 | -9 | 0 | 1 | 1
CC1CN(C(=O)CCC(=O)N2CCN(c3ccccn3)CC2)c2ccccc2O1 (centres undefined) | 6.1* | -7 | -2 | 0 | 0 | 0
S=C1NC2(CCCCC2)N=C1c1ccccc1 | 8.1* | -7 | -11 | 0 | 0 | 9
Cc1cccc(C)c1NC(=O)CCS(=O)(=O)c1ccc(Cl)cc1 | 2 | 14 | -2 | 0 | . | .
COc1cccc(NC(=O)N2CCN(Cc3ccccc3)CC2C(=O)N2CCCC2)c1 (centres undefined) | 2 | -42 | -21 | 0 | . | .
Cc1nc(C)c(NC(=O)N2CCCCC2C)cc1NC(=O)N1CCCCC1C (centres undefined) | 4.9* | -1 | -1 | 0 | 0 | 0
COc1cc(CN2CCN(C(=O)c3ccco3)CC2)cc(OC)c1OC | 1 | 33 | 9 | 0 | . | .
COc1ccc(C2CC(=O)c3c([nH]c(C(=O)OCCOC(C)C)c3C)C2)cc1 (centres undefined) | 1 | 10 | 3 | 0 | . | .
COCCNC(=O)C1CCC(CNS(=O)(=O)c2ccc(OC)cc2)CC1 (centres undefined) | 6.0* | 6 | 5 | 0 | 0 | 8
CC(C)C1=CC(=Nc2ccc(S(N)(=O)=O)cc2)C=C(C(C)C)C1=O | 14* | 4 | 8 | 0 | 1 | 9
NS(=O)(=O)c1ccc(CCNC(=O)c2cc3c(s2)CCCCCC3)cc1 | -2 | 12 | -6 | 1 | . | .
Brc1cccc(CNCc2ccncc2)c1 | 13* | 4 | 12 | 0 | 1 | -5
CCOC(=O)Cn1c(=NC(=O)c2cc(=O)c3ccccc3o2)sc2cc(OC)ccc21 | 1 | 8 | -7 | 0 | . | .
O=C1N=c2ccccc2=C1c1c(O)[nH]c2ccc(F)cc12 | 2 | 1 | 11 | 0 | . | .
N#Cc1cc2cc3c(cc2nc1SCC(=O)Nc1ccc(F)cc1)OCO3 | 2 | 3 | -4 | 0 | . | .
O=C(C[n+]1ccccc1)N/N=C/c1cccs1 | 6.1* | 12 | 8 | 0 | 1 | 2
Cc1cccn2c(CN3CCN(c4ccncc4)CC3)c(C(=O)N3CCCCC3)nc12 | 5.2* | -11 | 8 | 0 | 0 | 5
Clc1ccc(OCc2nc(-c3cccnc3)no2)c(Br)c1 | -2 | 15 | -30 | 0 | . | .
Cc1cc(Cl)ccc1OCC(=O)Nc1ncccn1 | 1 | 6 | -19 | 0 | . | .
CC(C)(C)C1CCC(=NNC(=O)C(=O)Nc2ccc(F)cc2)CC1 (centres undefined) | 0 | -4 | -2 | 0 | . | .
Cc1cc(C)c2c(N)csc2n1 | 1 | -6 | -5 | 0 | . | .
CC12CCC(C(=O)Nc3ccccc3C(F)(F)F)(C(=O)C1=O)C2(C)C (centres undefined) | 6.1* | -19 | 0 | 0 | 0 | 4
CC(C)CCN1CCc2nnc(C(C)NC(=O)COc3ccccc3)n2CC1 (centres undefined) | 0 | -7 | 6 | 0 | . | .
SMILES | GPR151 ag | MITF primary | TEAD-YAP block | FBW7 activator | GPR151 conf act | GPR119 ag
C=CCn1c(SCc2ccc(OC)c([N+](=O)[O-])c2)nnc1-c1cccc(Br)c1 | 5.0* | -18 | -8 | 0 | 0 | -4
OC(CNc1ccccc1)CN1c2ccccc2Sc2ccccc21 (centres undefined) | 0 | 9 | 0 | 1 | . | .
Cc1cccc(-c2cc(C(=O)N3CCN(C)CC3)c3ccccc3n2)c1 | 5.7* | 12 | 9 | 0 | 0 | 8
O=C(CN1C(=O)COc2ccc(Cl)cc21)Nc1ccc([N+](=O)[O-])cc1 | 7.6* | -3 | 14 | 0 | 1 | -2
CC(=O)N1CCC(Cn2nc(-c3ccc(F)cc3)ccc2=O)CC1 | 0 | 13 | 12 | 0 | . | .
CCOC(=O)c1cccc(NC(=O)c2ccccc2OCC)c1 | 5.5* | 9 | -4 | 0 | 0 | -5
O=C1NCCN/C1=C/C(=O)c1ccc([N+](=O)[O-])cc1 | 0 | 4 | -37 | 0 | . | .
CCc1ccc(/C=C2/Sc3ccccc3N(CC(=O)N3CCCC3)C2=O)cc1 | 0 | -19 | 3 | 0 | . | .
COc1ccccc1NC(=O)Cn1cnc2sc(C(=O)N3CCN(c4ccccc4)CC3)c(C)c2c1=O | -1 | 12 | 5 | 0 | . | .
CCNc1ccc(C(=O)OCC(=O)OC(C)(C)C)cc1[N+](=O)[O-] | 0 | 5 | -1 | 0 | . | .
COc1ccc(C2C=C(c3ccc(Cl)cc3)Nc3ncnn32)cc1OC (centres undefined) | 1 | 21 | 4 | 0 | . | .
COc1cc(-c2nc3sc4c(c3c(=O)[nH]2)CCCC4)ccc1OC(=O)c1ccc(Cl)cc1 | 1 | -14 | -2 | 0 | . | .
C=CCc1cc(/C=C2/C(=O)NC(=O)N(c3ccc(OCC)cc3)C2=O)ccc1O | 9.3* | 16 | 8 | 0 | 1 | -2
CC(C)(C)NS(=O)(=O)c1ccc(NC(=O)COc2ccc(Br)cc2)cc1 | 16* | 4 | 1 | 0 | 1 | 14
COc1ccc(/C=C2/N=C(c3ccccc3)NC2=O)cc1 | 5.2* | -3 | -15 | 0 | -1 | -9
Nc1c(Cl)ncnc1N1CCOCC1 | 0 | 18 | 7 | 0 | . | .
CCCCOc1ccc(CSc2nncn2N)cc1[N+](=O)[O-] | 5.1* | 9 | -39 | 0 | -1 | -11
Cc1oc(-c2ccc(Cl)cc2)nc1CS(=O)CC(=O)NC1CCCCC1 (centres undefined) | 8.3* | 12 | -3 | 0 | 1 | -3
O=C(N1CCCCCC1)N1c2ccccc2Sc2ccccc21 | 0 | 3 | -3 | 0 | . | .
CC(C)OCCCNC(=O)CC1C(=O)NCCN1C (centres undefined) | 5.8* | -1 | 1 | 0 | 0 | 4
CC(C)(C)c1ccc(OCC(=O)Nc2ccc(OCC(=O)O)cc2)cc1 | 5.2* | 11 | 7 | 0 | 0 | 4
COc1cc(Nc2nc(NCc3nc4ccccc4[nH]3)c3ncn(-c4ccsc4)c3n2)cc(OC)c1OC | -1 | 3 | 18 | 0 | . | .
COCCn1c(C)cc(/C=C2/C(=O)NC(=O)N(C3CCCCC3)C2=O)c1C | 7.0* | 8 | 9 | 0 | -1 | -12
CCCCOC(=O)n1c(SCC(=O)OCC)nc2ccccc21 | 0 | -4 | -17 | 0 | . | .

Screening data deposited in PubChem by The Scripps Research Institute Molecular Screening Center.
